We go through eight molecules from PubChem BioAssay (NCATS).

Test [1] addresses Lysosomal acid glucosylceramidase (Homo sapiens) (UniProt P04062). Kind of test: Glucocerebrosidase-p2 (AID 348; in the data active = potency below about 10 µM; note: potency is the fitted concentration of half-maximal effect). The following applies: purified GBA, blue fluorogenic substrate, 40 min. The essentials: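 Compounds titrated from 0.6 nM upwards against 0.2 nM enzyme in pH 5.9 citric acid/KH2PO4, taurocholate, tween-20; blue fluorogenic substrate 80 uM, 40 min room temperature, stopped and read Ex 365/Em 440 for AC50.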

Test [2] can be described thus: AP1 Signaling Pathway (AID 357). Note: % is set by controls: 0 for no effect and ±100 for the full control effect. To be noted: ME-180 AP-1-bla reporter, EGF-induced, beta-lactamase ratio, 5 h; at 7.69 µM (top of the series) unless noted. The essentials: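 Read-out was the 460nm/530nm emission ratio (excitation 405nm) after CCF4 loading for 2.5 hours at room temperature. Cells carried an AP-1-driven beta-lactamase reporter, were stimulated with EC50 EGF plus compound for 5 hours, and AC50 values came from titrations.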

A short description of test [3]: Stat Signaling Pathway (AID 446).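 Note: ME-180 cervical cancer cells given 40 pM IL-6 alongside compound; SIE-controlled beta-lactamase reporter measured as 460/530 nm FRET emission ratio; % is set by controls: 0 for no effect and ±100 for the full control effect.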 The following applies: ME-180 SIE beta-lactamase reporter, IL-6 stimulated, 5 h; at 7.69 µM (top of the series) unless noted. The method, boiled down: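 IL-6/STAT signaling read in ME-180 cells via an SIE beta-lactamase reporter. Stimulus was 40 pM IL-6 (its AC50) for 5 hrs, so both activation and inhibition register.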
Test [4] deals with Glucocorticoid receptor (Homo sapiens) (UniProt P04150). Kind of test: GR-GFP Redistribution (AID 450;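 active = compounds whose dose series gives a full or clear partial fitted curve of increased nuclear translocation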; note: potency is the fitted concentration of half-maximal effect). The following applies: U2OS GR-GFP nuclear translocation, laser cytometry, 2 h.
Sequence of Glucocorticoid receptor (Homo sapiens) (P04150 whole entry, looked up, the tested form may be a part): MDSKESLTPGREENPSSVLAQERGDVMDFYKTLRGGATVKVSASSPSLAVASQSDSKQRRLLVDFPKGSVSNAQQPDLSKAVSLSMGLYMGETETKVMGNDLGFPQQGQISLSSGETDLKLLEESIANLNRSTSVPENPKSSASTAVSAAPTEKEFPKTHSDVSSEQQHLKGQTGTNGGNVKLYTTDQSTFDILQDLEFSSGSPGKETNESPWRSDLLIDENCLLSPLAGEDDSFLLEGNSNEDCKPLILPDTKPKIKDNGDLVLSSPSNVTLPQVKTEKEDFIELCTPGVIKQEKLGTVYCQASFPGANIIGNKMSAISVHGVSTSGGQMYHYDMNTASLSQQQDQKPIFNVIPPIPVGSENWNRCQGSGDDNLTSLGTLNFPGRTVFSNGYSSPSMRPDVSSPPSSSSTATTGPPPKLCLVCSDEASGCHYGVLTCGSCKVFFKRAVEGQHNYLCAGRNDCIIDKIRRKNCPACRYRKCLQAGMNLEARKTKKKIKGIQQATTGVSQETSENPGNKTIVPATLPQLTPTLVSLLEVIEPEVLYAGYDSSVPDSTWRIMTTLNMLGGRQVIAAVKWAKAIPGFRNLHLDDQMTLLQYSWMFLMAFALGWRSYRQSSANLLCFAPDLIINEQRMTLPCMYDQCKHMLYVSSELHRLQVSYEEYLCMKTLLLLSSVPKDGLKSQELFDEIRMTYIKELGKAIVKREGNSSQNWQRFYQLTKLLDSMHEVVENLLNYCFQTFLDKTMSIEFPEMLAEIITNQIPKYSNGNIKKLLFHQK
The target is the same in test [5]. Kind of test: GR-EFC Redistribution (AID 451; calls by dose curve; note: potency is the fitted concentration of half-maximal effect). The following applies: CHO-K1 GR-EFC translocation, beta-gal luminescence, 2 h. The essentials: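 Translocation of GR-ED fusion to nuclear EA restores b-gal, read by luminescence after 1 h room-temperature detection. Engineered CHO-K1 biosensor cells, 1,000/well, exposed 2 h at 37 C to titrations up to 46 uM final.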

The target in test [6] is Mitogen-activated protein kinase 10 (Mus musculus) (UniProt Q61831). Kind of test: JNK3 AlphaScreen Assay (AID 530).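 Note: kinase came from lysate of stimulated human HepG2 cells; signal reports phosphorylation of biotinylated GST-cJun 1-79 at Ser73 with 10 µM ATP; % is set by controls: 0 for no effect and ±100 for the full control effect.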 To be noted: JNK3 lysate, c-Jun phosphorylation; series mostly up to 11.4 µM. The essentials: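 Compound titrations were preincubated 15 minutes at room temperature with substrate, antibody and pre-activated JNK3-containing HepG2 lysate. Reactions were started with 10 uM ATP and stopped with EDTA-containing bead buffer for AlphaScreen detection.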
Background: In Alpha technology, singlet oxygen from a donor bead excites a nearby acceptor bead.

Test [7] deals with 3',5'-cyclic-AMP phosphodiesterase 4B (Homo sapiens) (UniProt Q07343). Briefly: qHTS Assay for Inhibitors of PDE-IV (AID 607; active = well fitted activation curve with a large enough effect in the main read-out, with a control signal flat, not every such curve was filed as active; note: % of control where 0% means no effect). The following applies: HEK293 ACTOne CNG channel cells, membrane potential fluorescence; series mostly up to 22.9 µM. The method, boiled down:
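Live HEK293 cells with a modified cyclic nucleotide-gated (CNG) channel report intracellular cAMP via membrane-potential dye fluorescence (ex 535/em 590 nm). Endogenous PDE-IV was targeted. Compounds were tested at up to 22.9 uM final; RO 20-1724 100 uM served as control.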
A general note: qHTS replaces the single test concentration by a dilution series.

Test [8] has as its target Cytochrome P450 3A4 (Homo sapiens) (UniProt P08684). Briefly: qHTS Assay for Inhibitors and Substrates of Cytochrome P450 3A4 (AID 884; active = well fitted curve in the direction sought with a large enough effect; an effect the other way counts as inactive or inconclusive; note: potency is the fitted concentration of half-maximal effect; nearly all actives have a fitted effect of over 50% in size). To be noted: recombinant CYP3A4, Luciferin-PPXE luminescence; series mostly up to 57.1 µM. The essentials: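 20 nM human CYP3A4 with 25 uM Luciferin-PPXE (at KM) in 200 mM KPO4, preincubated 10 min with compound; NADPH regeneration started a 60 min RT reaction. Luciferin detected by luminescence, normalized to 57 uM ketoconazole as full inhibition.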

For test [9] the target is unchanged. Briefly: qHTS Assay for Activators of Cytochrome P450 3A4 (AID 885; active = well fitted curve in the direction sought with a large enough effect; an effect the other way counts as inactive or inconclusive; note: nearly all actives have a fitted effect of over 65% in size). The following applies: recombinant CYP3A4, Luciferin-PPXE luminescence, 60 min; series mostly up to 11.4 µM. The method, boiled down:
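Quantitative HTS format: compounds preincubated with 20nM human CYP3A4 and Luciferin-PPXE substrate at KM, reaction started by NADPH regeneration, stopped after 60 min, luciferase luminescence read 20 min later.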

The nature of test [10]: qHTS Assay for Identification of Small Molecule Agonists for Hypoxia Response Element Signaling Pathway (AID 914; active = well fitted activation curve with a large enough effect in the signal ratio, with a control signal flat, not every such curve was filed as active; the % refers to the signal ratio; note: % of control where 0% means no effect). To be noted: ME-180 (cervical carcinoma) HRE-bla reporter, beta-lactamase ratio, CoCl2, 17 h; activation: hits give high values. The method, boiled down:
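qHTS titration; ME-180 HRE-bla cells; EC50 CoCl2 co-treatment, 17 h at 37 degrees Celsius; CCF4 dye, ex 405nm, em 460nm and 530nm; %Activity from ratio; AC50.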

Test [11] has as its target Cytochrome P450 2C19 (Homo sapiens) (UniProt P33261). Briefly: qHTS Assay for Inhibitors and Substrates of Cytochrome P450 2C19 (AID 899; active = well fitted curve in the direction sought with a large enough effect; an effect the other way counts as inactive or inconclusive; note: nearly all actives have a fitted effect of over 60% in size; note: potency is the fitted concentration of half-maximal effect; for activity, negative = inhibition: % is set by controls: 0 for no effect and ±100 for the full control effect). The following applies: recombinant CYP2C19, luciferin-H EGE luminescence; series mostly up to 11.4 µM. The essentials: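 5nM enzyme + 10uM Luciferin-H EGE (=KM), 50mM KPO4; cpd pin-transferred, 10 min 37C; NADPH regen, 60 min 37C; stopped w/ luciferin detection reagent, 20 min; luminescence. Normalized to 57uM ketoconazole (AC100).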

Unmarked numbers belong to inactive results. Results filed as inconclusive are left out. Calls of active or inactive are those of the source. Unless noted, calls come from the whole dose curve; as a rule, active = well fitted curve in either direction with a large enough effect (not every such curve was filed as active); inconclusive = small, poorly fitted or top-dose-only effect, or another doubt; inactive = flat fitted curve, though single readings scatter.

Sequence of 3',5'-cyclic-AMP phosphodiesterase 4B (Homo sapiens) (Q07343 whole entry, looked up): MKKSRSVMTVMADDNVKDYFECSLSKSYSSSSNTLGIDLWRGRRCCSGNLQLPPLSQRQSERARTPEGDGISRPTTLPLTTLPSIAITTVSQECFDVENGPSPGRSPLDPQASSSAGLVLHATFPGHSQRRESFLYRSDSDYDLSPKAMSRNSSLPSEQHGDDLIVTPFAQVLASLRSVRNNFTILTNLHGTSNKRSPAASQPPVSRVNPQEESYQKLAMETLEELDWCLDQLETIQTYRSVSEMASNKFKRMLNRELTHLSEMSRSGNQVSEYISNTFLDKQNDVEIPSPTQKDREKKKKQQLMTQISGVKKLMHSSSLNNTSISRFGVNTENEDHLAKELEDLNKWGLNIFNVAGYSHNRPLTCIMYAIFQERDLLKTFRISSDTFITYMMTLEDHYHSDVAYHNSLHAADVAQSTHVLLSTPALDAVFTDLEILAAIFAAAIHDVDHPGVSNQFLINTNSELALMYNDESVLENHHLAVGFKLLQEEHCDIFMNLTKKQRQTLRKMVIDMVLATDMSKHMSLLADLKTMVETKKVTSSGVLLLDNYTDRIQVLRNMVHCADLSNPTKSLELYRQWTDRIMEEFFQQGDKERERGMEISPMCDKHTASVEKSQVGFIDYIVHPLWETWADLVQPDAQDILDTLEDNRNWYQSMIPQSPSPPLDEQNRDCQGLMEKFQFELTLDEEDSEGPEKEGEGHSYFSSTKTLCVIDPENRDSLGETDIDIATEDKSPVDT
Sequence of Lysosomal acid glucosylceramidase (Homo sapiens) (P04062 whole entry, looked up): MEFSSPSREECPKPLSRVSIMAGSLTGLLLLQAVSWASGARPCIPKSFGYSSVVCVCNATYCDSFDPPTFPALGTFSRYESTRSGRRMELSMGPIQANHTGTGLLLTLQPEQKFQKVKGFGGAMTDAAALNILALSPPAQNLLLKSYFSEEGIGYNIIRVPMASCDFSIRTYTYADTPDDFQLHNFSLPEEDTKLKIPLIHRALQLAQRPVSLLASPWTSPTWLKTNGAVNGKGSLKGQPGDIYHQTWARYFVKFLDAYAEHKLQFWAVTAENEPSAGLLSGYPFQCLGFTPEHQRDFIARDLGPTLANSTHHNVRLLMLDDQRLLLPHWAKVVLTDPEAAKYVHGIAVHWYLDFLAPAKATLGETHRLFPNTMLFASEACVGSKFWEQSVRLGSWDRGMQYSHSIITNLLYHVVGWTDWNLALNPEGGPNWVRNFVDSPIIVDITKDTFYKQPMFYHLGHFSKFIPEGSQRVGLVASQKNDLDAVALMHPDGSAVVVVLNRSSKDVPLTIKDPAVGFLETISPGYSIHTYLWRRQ
Sequence of Cytochrome P450 3A4 (Homo sapiens) (P08684 whole entry, looked up): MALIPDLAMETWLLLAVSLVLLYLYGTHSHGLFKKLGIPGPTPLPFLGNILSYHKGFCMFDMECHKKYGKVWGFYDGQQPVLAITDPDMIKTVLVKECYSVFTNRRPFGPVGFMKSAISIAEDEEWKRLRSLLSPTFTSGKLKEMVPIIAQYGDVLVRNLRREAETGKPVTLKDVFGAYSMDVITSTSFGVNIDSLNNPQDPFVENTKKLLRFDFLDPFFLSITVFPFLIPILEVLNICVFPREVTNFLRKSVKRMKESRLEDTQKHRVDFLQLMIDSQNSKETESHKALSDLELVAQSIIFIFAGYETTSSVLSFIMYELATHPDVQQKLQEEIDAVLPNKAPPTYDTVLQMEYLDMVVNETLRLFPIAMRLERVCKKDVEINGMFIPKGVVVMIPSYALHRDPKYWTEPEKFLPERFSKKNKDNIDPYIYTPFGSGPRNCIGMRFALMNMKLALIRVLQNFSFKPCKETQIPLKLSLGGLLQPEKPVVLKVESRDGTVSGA
Sequence of Cytochrome P450 2C19 (Homo sapiens) (P33261 whole entry, looked up): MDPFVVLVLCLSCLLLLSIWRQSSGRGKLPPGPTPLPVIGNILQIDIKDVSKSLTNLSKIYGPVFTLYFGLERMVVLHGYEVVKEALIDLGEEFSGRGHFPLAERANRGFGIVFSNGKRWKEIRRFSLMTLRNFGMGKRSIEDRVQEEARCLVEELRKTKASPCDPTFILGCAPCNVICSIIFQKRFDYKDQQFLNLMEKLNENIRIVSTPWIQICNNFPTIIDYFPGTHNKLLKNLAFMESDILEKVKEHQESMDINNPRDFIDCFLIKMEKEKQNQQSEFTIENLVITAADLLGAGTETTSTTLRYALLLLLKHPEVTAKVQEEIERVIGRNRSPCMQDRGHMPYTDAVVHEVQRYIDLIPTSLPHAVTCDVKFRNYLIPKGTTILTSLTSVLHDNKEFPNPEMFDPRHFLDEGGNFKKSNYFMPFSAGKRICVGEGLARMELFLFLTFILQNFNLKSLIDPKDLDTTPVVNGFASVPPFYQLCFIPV

Take `Clc1ccc(CSCc2ccc(Cl)cc2Cl)c(Cl)c1`: the Potency in test [1] is > 11.4 µM; in test [4] it was > 46 µM; in test [5], > 9.22 µM. The activity change, negative = inhibition in [2] is -7.04%. In [3], the activity, negative = inhibition was 1.58%. Besides, the Potency entry in test [6] and in [7] was “inactive” throughout.

With `CN(C)Cc1cc(C(F)(F)F)ccc1C(O)(c1ccccc1)c1ccccc1`, the Potency is > 11.4 µM in test [1], > 46 µM in test [4], > 9.22 µM in [5] and 794 nM (active) in [8]. Moreover, the activity change, negative = inhibition in [2] is 19.8%. The activity, negative = inhibition in test [3] is 9.65%. Besides, the Potency entry in test [6], in [7] and in [9] was “inactive” throughout. Moreover, the activation in test [10] was 25.7%.

`NC(CSS(=O)(=O)O)=N[C@@H]1C[C@H]2CC[C@@H]1C2`: the Potency in [1] is > 11.4 µM; in test [4], > 46 µM; in [5], > 9.22 µM. Also, the activity change, negative = inhibition in [2] was 16.8%. Further, the activity, negative = inhibition in [3] was -5.27%. In addition, the Potency entry in test [6], in [7] and in [11] was “inactive” in each case.

For `COc1ccc(NCc2c(O)ccc3ccccc23)cc1`, the Potency in test [1] was > 11.4 µM; in test [4] it was > 46 µM; in [5] it was > 9.22 µM. The activity change, negative = inhibition in test [2] was -6.4%. Moreover, the activity, negative = inhibition in test [3] was -5.4%. In addition, the Potency entry in test [6] and in test [7] was “inactive” each time.

For `CC(=O)NC1=C(OS(=O)(=O)c2ccc(C)cc2)CN(C)C1=O`, the Potency in [1] was > 11.4 µM; in test [4], > 46 µM; in [5], > 9.22 µM. The activity change, negative = inhibition in [2] is 24.1%. Further, the activity, negative = inhibition in [3] was -10.5%. For the same molecule, the Potency entry in test [6] and in test [7] was “inactive” throughout.

On to `COc1ccc(C(=O)N/N=C2/C(=O)c3c(C)cc(C)cc3CC2(C)C)cc1`, for which the Potency in [1] is > 11.4 µM; in test [4], > 46 µM; in test [5], > 9.22 µM; in test [8] it was 3160 nM (active); in test [11] it was 3.98 µM (active). Moreover, the activity change, negative = inhibition in test [2] is -13.7%. Also, the activity, negative = inhibition in [3] is 6.46%. Besides, the Potency result in test [6], in [7] and in [9] was “inactive” throughout.

Consider `O=C(CCN1CCCCC1)c1csc2ccccc12`, for which the Potency in [1] was > 11.4 µM; in test [4], > 46 µM; in [5], > 9.22 µM. In test [2], the activity change, negative = inhibition was -4.73%. The activity, negative = inhibition in test [3] is -9.72%. In addition, the Potency entry in test [6] and in test [7] was “inactive” throughout. Further, in [10], the activation is -7.69%.

With `C[C@@H]1CC[C@H]2[C@H](C)[C@H]3[C@H](C[C@H]4[C@@H]5CC=C6C[C@@H](O)CC[C@@]6(C)[C@@H]5C[C@@H](O)[C@]34C)N2C1`, the results for the Potency in test [1], in test [4] and in test [5] were > 11.4 µM, > 46 µM and > 9.22 µM, respectively. For the same molecule, in [2], the activity change, negative = inhibition was -4.34%. The activity, negative = inhibition in test [3] is -3.84%. The Potency result in test [6] and in test [7] was “inactive” throughout.
